ATXN viability = viability counter-screen for ATXN expression inhibitors | Potency, µM (highest dose often 56.7 µM), actives largely listed as cytotoxic | actives 0.49% (n = 400,000) | S2 cells (HEK-293 line with an ATXN2-luciferase reporter) viability, CellTiter-Fluor protease fluorescence, 24 h; further: potency means the concentration at half of the fitted maximal effect; nearly all actives have a fitted effect of over 40% in size
TGFb SMAD3 inh = blocks TGF-b signaling | HepG2 CAGA-GFP TGF-b/SMAD3 reporter, GFP fluorescence, 18 h; TGF-beta stimulated, 500 pg/mL final | Potency, µM (titrated, usually from 46.1 µM), for the others: at the top dose activity, negative = inhibition, usual class: inhibitors | actives 1.2% (n = 410,000) | AID 588855; further: potency means the concentration at half of the fitted maximal effect; on the % scale 0 is the no-effect control and ±100 the full control effect; nearly all actives have a fitted effect of over 65% in size
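Read-out: total well GFP (ex488/em500-530) summed from mean per-cell fluorescence. Cells: HEPG2 CAGA-GFP, 1% FBS DMEM, 18 h at 37 degrees C with 500 pg/mL final TGF-beta. Unstimulated wells served as the full-inhibition control; stimulated DMSO wells = 0%.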
D3 ag = agonists of human D3 dopamine receptor; D3R DiscoveRx beta-arrestin cells, luminescence, 90 min; max activation, %; actives 0.58% (n = 410,000); AID 652048; in the data active means max activation above about 30%; further: 0% is about no effect
Target sequence (P35462 whole entry, looked up): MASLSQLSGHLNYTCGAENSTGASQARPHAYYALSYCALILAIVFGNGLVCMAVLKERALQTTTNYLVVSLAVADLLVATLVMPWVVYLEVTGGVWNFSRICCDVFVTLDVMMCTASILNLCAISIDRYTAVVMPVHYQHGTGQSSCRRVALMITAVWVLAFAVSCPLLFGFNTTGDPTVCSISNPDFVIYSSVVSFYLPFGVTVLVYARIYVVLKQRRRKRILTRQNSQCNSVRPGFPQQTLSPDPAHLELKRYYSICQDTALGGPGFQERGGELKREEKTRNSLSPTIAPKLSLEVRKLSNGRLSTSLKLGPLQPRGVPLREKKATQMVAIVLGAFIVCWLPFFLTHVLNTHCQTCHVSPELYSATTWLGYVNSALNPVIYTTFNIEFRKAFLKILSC
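Agonist mode: compounds and dopamine controls were applied to plated cells for 90 min at 37 degrees C after an overnight attachment at 1500 cells/well. Luminescent read-out followed 30 - 60 minutes at room temperature with DiscoveRx detection reagent.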
ATXN2 expr inh = ATXN2 expression inhibition | HEK-293 ATXN2-luciferase reporter, luminescence, 24 h | Potency, µM (highest dose often 57 µM), for inactives: top-dose activity change, negative = inhibition, usual class: inhibitors | actives 0.72% (n = 360,000); further: potency means the concentration at half of the fitted maximal effect; on the % scale 0 is the no-effect control and ±100 the full control effect; nearly all actives have a fitted effect of over 55% in size
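ATXN2-luciferase reporter cells (luciferase flanked by upstream and downstream ATXN2 gene portions) were treated 24 h at 37 °C with compounds at up to 57 uM. SteadyGlo luminescence gave expression; GF-AFC fluorescence gave viability.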
HepG2 viability = counter-screen for TGF-b inhibitors: cytotoxicity in HepG2 cells; HepG2 CAGA-GFP viability, ATP luminescence, 18 h; Potency, µM (highest dose often 46.1 µM), inactives show top-dose activity change, negative = cytotoxicity, hits mostly cytotoxic; actives 0.76% (n = 410,000); AID 588856; further: potency means the concentration at half of the fitted maximal effect
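CellTiter-Glo luminescence gave cytotoxicity after 18 hours at 37 degrees C. The cells were HepG2 CAGA-GFP in 1% FBS DMEM, stimulated with 500 pg/mL TGF-beta after compound addition. %Activity was normalised to no-cell wells (complete cell-killing) and DMSO (no toxicity), and curves were fitted and classified.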
D3 antag = antagonists of human D3 dopamine receptor | P35462 | max response, negative = inhibition, % | actives 2.5% (n = 360,000) | D3R cells, DiscoveRx beta-arrestin luminescence, antagonist mode; active compounds read low; in the data active means max response below about -50%; inconclusive means no clear call, values can overlap the other calls; further: on the % scale 0 is the no-effect control and ±100 the full control effect
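Cells expressing the human receptor were seeded at 1500 cells/well, incubated overnight at 37 degrees C in 5% CO2, then exposed to library compounds with dopamine controls for 90 minutes at 37 degrees C before luminescent detection.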
* marks the source's active call; other numbers are inactive results; i = inactive; ? = inconclusive; · = no result given; [ ] = dose if it differs, or a comment. Shown are actives, neighbours in structure and some others; about 4.7% of the full set was active somewhere. Unless noted, the call rests on the fitted dose curve; in most records, active means well fitted curve in the direction sought with a large enough effect; inconclusive means small, poorly fitted or top-dose-only effect, or another doubt; inactive means no such curve, though single readings can be large; an effect the other way counts as inactive or inconclusive.

SMILES	ATXN viability	TGFb SMAD3 inh	D3 ag	ATXN2 expr inh	HepG2 viability	D3 antag
COc1ccc(C(C)(C)C)cc1S(=O)(=O)N1CCC(C(N)=O)CC1	i	6%	-8	-4%	2%	-52*
O=C(C=Cc1ccccc1)c1cccs1	?	11µM*	4	26%	-63%	-3
Cn1c(SCc2ccc(F)cc2)nc2ccc(C(=O)NCc3ccccc3)cc21	i	?	-16	-29%	-24%	·
Cc1cccc(Cn2c(-c3ccccc3)nc3ccccc32)c1	?	?	-13	-30%	-56%	·
Cc1ccc(Cc2c(C)nc3c(-c4ccccc4)c(C)[nH]n3c2=O)cc1	?	?	-13	16µM*	-35%	·
O=C(Nc1ccccc1)c1ccc(Br)c(S(=O)(=O)N2CCCCC2)c1	·	6.3µM*	-23	·	-47%	·
Cc1ccc(NC(=O)CSCc2cnn(-c3ccccc3)c2-n2cccc2)c(Cl)c1	·	?	70*	·	-27%	·
COc1ccc(NC(=O)c2oc3ccccc3c2NC(=O)COc2ccccc2OC)c(OC)c1	·	18%	58*	?	-6%	-1
COc1ccc(/C=C/CN2CCC(Oc3ccc(C(=O)N4CCCCC4)cc3)CC2)cc1	i	8%	-13	-10%	-3%	-21
O=C(Nc1ccccn1)c1onc2c1CCCC2	i	0%	-16	?	5µM*	0
CC(O)(c1ccccc1)[N+]1(CC(=O)c2ccccc2)C=CC=C1 (configuration not stated)	·	-9%	·	·	-20%	·
COc1cccc(NS(=O)(=O)c2ccc3c(c2)[C@H]2C=CC[C@H]2[C@@H](c2ccccc2Cl)N3)c1	i	11µM*	-8	0%	-50%	·
Cc1cc(C(=O)NCC2CCC3(CCN(Cc4ccccc4C)CC3)O2)n(C)n1 (configuration not stated)	i	·	·	·	·	·
O=S(=O)(NCC1CCCO1)c1cc(Cl)ccc1Cl (configuration not stated)	i	0%	-7	0%	-3%	7
COc1ccc(Cl)cc1C(=O)NNC(=S)NC(=O)c1cc(-c2ccc(Cl)cc2)nc2ccccc12	i	-1%	-5	5%	-29%	-61*
Cn1c(=O)c2c(n3cnnc13)-c1ccccc1CC21CCCC1	?	9%	3	-17%	-2%	-56*
COC(=O)c1cccc2c1NC(=O)C2=O	i	?	-14	-12%	-15%	-75*
CCOc1ccc(OCC)c(-c2c(=O)n(OCc3ccc(C(C)(C)C)cc3)c3ccccc3[n+]2[O-])c1	?	2%	52*	2%	-1%	11
O=C1CCCN1c1ccc(CNS(=O)(=O)c2ccc(F)cc2)cc1	i	1%	0	-20%	-6%	-57*
Cc1c(C(=O)NCCCc2ccncc2)cnn1-c1ncc2c(n1)-c1ccccc1CC2	i	·	·	·	·	·
Cc1cc(NC(=O)CCS(=O)(=O)c2nc(-c3ccccc3)cc(C(F)(F)F)n2)no1	20µM*	?	-17	?	-105%	-25
CCc1c(C)sc(NC(=O)c2cc(-c3cc(OC)ccc3OC)on2)c1C#N	·	2%	-17	14µM*	2%	-10
O=C(CN1C2=NCCN2c2ccccc21)c1ccc(Br)cc1	i	?	-2	-18%	-21%	?
COc1ccc(C2NC(=O)C(C#N)=C(S)N2c2ccccc2)cc1OC (configuration not stated)	i	-5%	-5	-15%	2%	-14
Cc1ccc(-c2csc(N3CCN(CCCn4c(-c5ccncc5)nc5ccccc54)CC3)n2)cc1	·	7.1µM*	-1	22µM*	-27%	72
SMILES	ATXN viability	TGFb SMAD3 inh	D3 ag	ATXN2 expr inh	HepG2 viability	D3 antag
CC(=O)Nc1ccc(S(=O)(=O)NC2(C(F)(F)F)C(=O)Nc3c2c(=O)[nH]c(=O)n3Cc2cccnc2)cc1 (configuration not stated)	i	20%	3	-15%[11.3 µM]	2.8µM*	9
Cc1ccc2nc(SCC(=O)NCC3Cc4cccc(-c5nc(C)cnc5C)c4O3)[nH]c2c1 (configuration not stated)	i	·	·	·	·	·
Cc1cc(C)c(Cn2c(=O)n(CCC(=O)NCCc3ccccc3)c(=O)c3ccccc32)c(C)c1	i	?	4	12%	-1%	·
O=C(CN1CCCC1)Nc1ccc(-c2nc3cc(NC(=O)CN4CCCC4)ccc3o2)cc1	13µM*	?	6	?	-36%	-18
CCCCC(=O)Nc1ccc(S(=O)(=O)N2CCCCC2c2cccnc2)cc1 (configuration not stated)	i	?	-2	-4%	-14%	-25
CC(C)CCn1c(=O)c2ccccc2n2c(CN3CCOCC3)nnc12	i	-1%	-8	-15%[2.22 µM]	1%	-54*
CC(OC(=O)CC1CCCC1)C(=O)Nc1ccc(Cl)cn1 (configuration not stated)	i	8%	-2	-10%	0%	-54*
COCCNC(=O)C12CC3CC(C1)CC(c1ccccc1)(C3)C2	i	2%	-7	-23%	0%	-16
CN(Cc1ccccc1)C(=O)[C@@H]1CCCN1C(=O)[C@@H]1CCCN1C(=O)c1cccc2ccccc12	?	·	-5	-11%	·	-50*
N#C/C(=C\c1ccc(-c2cc(Cl)ccc2Cl)o1)C(=O)Nc1ccccc1C(=O)O	i	-5%	33*	5%	1%	·
COc1ccc(CCNC(=O)C(=O)NCC(c2cccs2)S(=O)(=O)c2ccc(F)cc2)cc1 (configuration not stated)	?	-23%	15	?	-7%	·
CCCCCCCCCC[n+]1ccc(/C=C/c2c(C)[nH]c3ccccc23)cc1	·	211%	·	·	-101%	·

Screening results (PubChem)
